The source made the active and inactive calls. Rule for the calls: active = hit-call score of the fitted dose curve at least 0.9, where 1 is the maximum; inactive = score below 0.9.

Experiment [1] can be described thus: BSK_hDFCGF_SRB: Viability Assessment in the BioMAP Diversity Plus: hDFCGF Assay (AID 2283061).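 Note: cells exposed to compound for 24 h before the read.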 Conditions: primary human foreskin fibroblasts. The method in brief: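 SRB-based viability read on primary human skin fibroblasts at 24 h: TCA fixation, 0.1% dye, 560 nm. Gain or loss of signal is fitted against the DMSO negative control.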
Read-out in experiment [2]: TIMP metallopeptidase inhibitor 1 (TIMP1), TIMP1 (gene 7076)
In words: BSK_hDFCGF_TIMP1: BioMAP Diversity Plus: hDFCGF Assay for TIMP metallopeptidase inhibitor 1 (TIMP1) Biomarker Activity (AID 2283062). Conditions: primary human foreskin fibroblasts; actives raise or lower the signal. In short, it runs like this: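 Bidirectional curve fitting against DMSO baseline yielded this endpoint, based on ELISA detection of TIMP-1 in primary human foreskin fibroblasts exposed to compound for 24 h.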

Read-out in experiment [3]: Monokine induced gamma interferon (MIG), CXCL9 (gene 4283)
In words: BSK_hDFCGF_MIG: BioMAP Diversity Plus: hDFCGF Assay for Monokine induced gamma interferon (MIG) Biomarker Activity (AID 2283063). Conditions: primary human foreskin fibroblasts; actives raise or lower the signal. The method in brief: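 Endpoint derived by bidirectional fitting relative to DMSO; MIG quantified via ELISA in primary human foreskin fibroblasts harvested 24 h after dosing.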

Read-out in experiment [4]: Matrix Metallopeptidase 1 (MMP1), MMP1 (gene 4312)
Kind of experiment: BSK_hDFCGF_MMP1: BioMAP Diversity Plus: hDFCGF Assay for Matrix Metallopeptidase 1 (MMP1) Biomarker Activity (AID 2283064). Conditions: primary human foreskin fibroblasts; actives raise or lower the signal. In short, it runs like this:
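Primary human foreskin fibroblasts in the hDFCGF system were dosed with test chemical, and MMP1 was measured by ELISA 24 h later. Values come from bidirectional curve fitting against the DMSO baseline.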

Read-out in experiment [5]: Vascular cell adhesion molecule 1 (VCAM1), VCAM1 (gene 7412)
In words: BSK_hDFCGF_VCAM1: BioMAP Diversity Plus: hDFCGF Assay for Vascular cell adhesion molecule 1 (VCAM1) Biomarker Activity (AID 2283065). Conditions: primary human foreskin fibroblasts; actives raise or lower the signal. The method in brief: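 Measured after 24 h chemical treatment of primary human skin fibroblasts, VCAM-1 was detected by ELISA and concentration-response analysed in both directions versus DMSO vehicle.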

Read-out in experiment [6]: Plasminogen activator inhibitor-1 (PAI1), SERPINE1 (gene 5054)
In words: BSK_hDFCGF_PAI1: BioMAP Diversity Plus: hDFCGF Assay for Plasminogen activator inhibitor-1 (PAI1) Biomarker Activity (AID 2283066). Conditions: primary human foreskin fibroblasts; actives raise or lower the signal. In short, it runs like this:
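Human foreskin fibroblast primary cells, 24 h chemical exposure; PAI-1 measured by ELISA. Bidirectional fitting relative to DMSO; parallel cultures stained with SRB for total protein to flag overt cytotoxicity.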

Read-out in experiment [7]: Intercellular Adhesion Molecule 1 (ICAM1), ICAM1 (gene 3383)
In words: BSK_KF3CT_ICAM1: BioMAP Diversity Plus: KF3CT Assay for Intercellular Adhesion Molecule 1 (ICAM1) Biomarker Activity (AID 2283067). Conditions: primary human keratinocytes with fibroblasts; actives raise or lower the signal. In short, it runs like this:
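Bidirectional curve fitting against a DMSO baseline was applied to ICAM-1 ELISA signal from primary human skin co-cultures harvested 24 h after treatment, with SRB staining of parallel wells for overt cytotoxicity.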

Read-out in experiment [8]: Interferon-gamma inducible Protein 10 (IP10), CXCL10 (gene 3627)
In words: BSK_KF3CT_IP10: BioMAP Diversity Plus: KF3CT Assay for Interferon-gamma inducible Protein 10 (IP10) Biomarker Activity (AID 2283068). Conditions: primary human keratinocytes with fibroblasts; actives raise or lower the signal. In short, it runs like this: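 Human keratinocyte plus foreskin fibroblast primary co-culture exposed to test chemical for 24 h; IP-10 measured by ELISA. Concentration-response fitted bidirectionally against DMSO control as baseline.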

Experiment [9] can be described thus: BSK_KF3CT_SRB: Viability Assessment in the BioMAP Diversity Plus: KF3CT Assay (AID 2283069).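 Note: total protein by sulforhodamine B staining as a cytotoxicity measure; read 24 h after compound addition.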 Conditions: primary human keratinocytes with fibroblasts. In short, it runs like this:
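Human primary keratinocyte plus foreskin fibroblast co-culture exposed to chemicals for 24 h. Total protein measured by 0.1% sulforhodamine B staining after 10% TCA fixation, read at 560 nm; bidirectional fitting versus DMSO baseline.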

Read-out in experiment [10]: Interleukin-1 alpha (IL1a), IL1A (gene 3552)
In words: BSK_KF3CT_IL1a: BioMAP Diversity Plus: KF3CT Assay for Interleukin-1 alpha (IL1a) Biomarker Activity (AID 2283070). Conditions: primary human keratinocytes with fibroblasts; actives raise or lower the signal. In short, it runs like this:
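Human keratinocyte plus foreskin fibroblast primary co-culture, sampled 24 h after chemical dosing. IL-1a measured by ELISA; responses fitted bidirectionally against DMSO baseline (negative control), so gain or loss of signal both count.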

Read-out in experiment [11]: TIMP metallopeptidase inhibitor 2 (TIMP2), TIMP2 (gene 7077)
In words: BSK_KF3CT_TIMP2: BioMAP Diversity Plus: KF3CT Assay for TIMP metallopeptidase inhibitor 2 (TIMP2) Biomarker Activity (AID 2283071). Conditions: primary human keratinocytes with fibroblasts; actives raise or lower the signal. In short, it runs like this:
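Co-culture of human primary keratinocytes and foreskin fibroblasts, measured 24 h after chemical dosing. TIMP-2 quantified by ELISA and fitted in both directions relative to DMSO. Cytotoxicity checked in parallel cultures by SRB total-protein staining.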

Read-out in experiment [12]: Transforming growth factor beta 1 (TGFb1), TGFB1 (gene 7040)
Kind of experiment: BSK_KF3CT_TGFb1: BioMAP Diversity Plus: KF3CT Assay for Transforming growth factor beta 1 (TGFb1) Biomarker Activity (AID 2283072). Conditions: primary human keratinocytes with fibroblasts; actives raise or lower the signal. In short, it runs like this:
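Human keratinocyte/foreskin fibroblast co-culture; TGF-b1 measured by ELISA 24 h after dosing, fitted bidirectionally versus DMSO. Cytotoxicity checked in parallel cultures by total protein (SRB staining, 560 nm).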

Read-out in experiment [13]: C-C motif chemokine 2 (Homo sapiens) (UniProt P13500)
Kind of experiment: BSK_KF3CT_MCP1: BioMAP Diversity Plus: KF3CT Assay for Monocyte Chemoattractant Protein 1 (MCP1/CCL2) Biomarker Activity (AID 2283073). Conditions: primary human keratinocytes with fibroblasts; actives raise or lower the signal. In short, it runs like this:
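Biomarker MCP-1 is measured by ELISA in primary human keratinocytes co-cultured with foreskin fibroblasts, 24 h after chemical treatment; DMSO serves as the negative control and activity baseline.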

Read-out in experiment [14]: Matrix Metallopeptidase 9 (MMP9), MMP9 (gene 4318)
Kind of experiment: BSK_KF3CT_MMP9: BioMAP Diversity Plus: KF3CT Assay for Matrix Metallopeptidase 9 (MMP9) Biomarker Activity (AID 2283074). Conditions: primary human keratinocytes with fibroblasts; actives raise or lower the signal. The method in brief:
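Keratinocyte plus foreskin fibroblast human primary skin co-culture was dosed with chemical and MMP-9 was quantified by ELISA 24 h later. Bidirectional curve fitting used DMSO as negative control and activity baseline.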

Read-out in experiment [15]: urokinase plasminogen activator (uPA), PLAU (gene 5328)
In words: BSK_KF3CT_uPA: BioMAP Diversity Plus: KF3CT Assay for urokinase plasminogen activator (uPA) Biomarker Activity (AID 2283075). Conditions: primary human keratinocytes with fibroblasts; actives raise or lower the signal. The method in brief: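 Human keratinocyte plus foreskin fibroblast primary co-culture exposed to chemical for 24 h. uPA levels were quantified by ELISA, and activity was fitted bidirectionally against a DMSO negative-control baseline.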

Read-out in experiment [16]: CD40, CD40 (gene 958)
In words: BSK_LPS_CD40: BioMAP Diversity Plus: LPS Assay for CD40 Biomarker Activity (AID 2283076). Conditions: primary human HUVEC with PBMC; actives raise or lower the signal. In short, it runs like this:
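Using a multiplexed primary human co-culture (umbilical vein endothelium plus PBMC), CD40 was read by ELISA 24 h after dosing, with cytotoxicity tracked by sulforhodamine B staining of parallel cultures and activity fitted bidirectionally versus DMSO.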

Read-out in experiment [17]: E-selectin (Homo sapiens) (UniProt P16581)
Kind of experiment: BSK_LPS_Eselectin: BioMAP Diversity Plus: LPS Assay for Eselectin Biomarker Activity (AID 2283077). Conditions: primary human HUVEC with PBMC; actives raise or lower the signal. The method in brief:
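Dose chemical onto LPS-driven HUVEC/PBMC co-culture; after 24 h, run ELISA for E-selectin; fit up- and down-going responses relative to DMSO control.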

Read-out in experiment [18]: Interleukin-8 (IL8), CXCL8 (gene 3576)
In words: BSK_LPS_IL8: BioMAP Diversity Plus: LPS Assay for Interleukin-8 (IL8) Biomarker Activity (AID 2283078). Conditions: primary human HUVEC with PBMC; actives raise or lower the signal. In short, it runs like this: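 In this LPS system, chemical-treated human umbilical vein endothelium/PBMC co-cultures were harvested at 24 h for IL-8 ELISA.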

Experiment [19] is described as follows: BSK_LPS_SRB: Viability Assessment in the BioMAP Diversity Plus: LPS Assay (AID 2283079).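 Note: total protein by sulforhodamine B absorbance as a cytotoxicity measure; measured one day after compound addition.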 Conditions: primary human HUVEC with PBMC. The method in brief: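 Cytotoxicity endpoint in human endothelial–PBMC co-culture: 24 h exposure, then SRB (0.1%) staining, 560 nm read.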
Read-out in experiment [20]: Interleukin-1 alpha (IL1a), IL1A (gene 3552)
Kind of experiment: BSK_LPS_IL1a: BioMAP Diversity Plus: LPS Assay for Interleukin-1 alpha (IL1a) Biomarker Activity (AID 2283080). Conditions: primary human HUVEC with PBMC; actives raise or lower the signal. In short, it runs like this: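 Primary human HUVEC and PBMC co-culture stimulated with LPS is dosed and harvested at 24 h. Both increases and decreases in ELISA-measured IL-1a are scored relative to DMSO.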

E-selectin (Homo sapiens), sequence (P16581 whole entry, looked up): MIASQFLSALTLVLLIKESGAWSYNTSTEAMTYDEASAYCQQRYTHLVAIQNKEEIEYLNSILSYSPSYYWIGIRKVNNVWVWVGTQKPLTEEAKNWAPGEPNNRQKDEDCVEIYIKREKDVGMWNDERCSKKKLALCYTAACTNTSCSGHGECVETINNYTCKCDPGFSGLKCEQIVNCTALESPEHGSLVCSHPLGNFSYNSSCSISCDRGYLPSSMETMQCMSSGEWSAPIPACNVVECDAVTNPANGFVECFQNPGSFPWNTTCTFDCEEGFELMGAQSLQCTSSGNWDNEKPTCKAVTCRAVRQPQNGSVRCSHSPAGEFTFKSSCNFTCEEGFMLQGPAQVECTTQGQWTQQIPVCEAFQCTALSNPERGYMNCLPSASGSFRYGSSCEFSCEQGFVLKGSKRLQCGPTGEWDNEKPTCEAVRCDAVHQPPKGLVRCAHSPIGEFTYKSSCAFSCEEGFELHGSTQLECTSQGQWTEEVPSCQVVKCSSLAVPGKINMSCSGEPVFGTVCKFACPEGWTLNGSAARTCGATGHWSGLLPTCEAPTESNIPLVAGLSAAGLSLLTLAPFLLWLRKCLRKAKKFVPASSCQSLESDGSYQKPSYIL

As to `N#Cc1ccc(CC(=NNC(=O)Nc2ccc(OC(F)(F)F)cc2)c2cccc(C(F)(F)F)c2)cc1`, the result in experiment [1], in experiment [2], in experiment [3], in [4], in experiment [5] and in [6] was inactive. In addition, the outcome in [7], in [8], in experiment [9], in experiment [10], in experiment [13] and in experiment [14] was inactive. For the same compound, the outcome in [15], in [16], in experiment [17], in experiment [18], in [19] and in [20] was inactive. The results for the AC50 in experiment [11] and in [12] were 2.21 µM (active) and 0.463 µM (active), respectively.

Take `CCCCCCCCCC=O`: the result in experiment [1], in [2], in experiment [3], in experiment [4], in experiment [5] and in [6] was inactive. The outcome in experiment [7], in experiment [9], in [10], in experiment [11], in experiment [12] and in experiment [13] was inactive. Besides, the result in experiment [14], in experiment [15], in experiment [16], in experiment [17], in [18] and in experiment [19] was inactive. In experiment [20], the result was inactive. In [8], the half-maximal activity concentration (AC50) was 11.9 µM (active).

Turning to `CCC(=O)OCc1ccccc1`, the outcome in [1], in [2], in experiment [3], in experiment [4], in experiment [5] and in [6] was inactive. Moreover, the result in experiment [7], in [8], in [9], in experiment [10], in experiment [11] and in [13] was inactive. Besides, the outcome in experiment [14], in [15], in [16], in experiment [17], in experiment [18] and in experiment [19] was inactive. The outcome in experiment [20] was inactive.

On to `O=P(c1ccccc1)(c1ccccc1)c1ccccc1`, for which the result in experiment [1], in experiment [2], in experiment [3], in experiment [4], in [5] and in [6] was inactive. For the same compound, the outcome in experiment [7], in [8], in experiment [9], in [10], in experiment [11] and in experiment [12] was inactive. Moreover, the outcome in experiment [13], in experiment [14], in experiment [15], in experiment [16], in experiment [17] and in experiment [18] was inactive. Also, the outcome in [19] and in [20] was inactive.

For `CCCCCCCCC=O`, the result in experiment [1], in experiment [2], in experiment [3], in [4], in experiment [5] and in experiment [6] was inactive. Moreover, the result in experiment [7], in [8], in experiment [9], in experiment [10], in [11] and in [12] was inactive. Also, the outcome in experiment [13], in [14], in experiment [15], in experiment [16], in [17] and in [18] was inactive. The result in experiment [19] and in experiment [20] was inactive.

Consider `C=CCOC(=O)CCC1CCCCC1`, for which the result in experiment [1], in experiment [2], in [3], in experiment [4], in experiment [5] and in experiment [6] was inactive. For the same compound, the outcome in [7], in [8], in experiment [9], in experiment [10], in [11] and in experiment [13] was inactive. Besides, the result in experiment [14], in [15], in experiment [16], in [17], in experiment [18] and in [19] was inactive. In [20], the result was inactive.

The values are drawn from PubChem BioAssay (EPA / NIEHS).
